The text below walks through data of PubChem BioAssay AID2177 (The Scripps Research Institute Molecular Screening Center, 2009).

As usually defined, the inhibition is the change of the read-out against control, counted positive when it falls.

Hit rate of the full screen: of about 320,000 compounds, about 1,200 (0.38%) were called active. The entries come from a sample that favours actives as a whole. A number with no mark means an inactive call.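 The calls were made as follows: active = inhibition above the screen-wide mean plus 3 SD, limit set per campaign (cut at about 26% in these data); inactive = the rest.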

In this assay the target is Acyl-protein thioesterase 2 (Homo sapiens) (UniProt O95372). Briefly: LYPLA2 inhibitors, primary screen, counter-screen for PME1 inhibitor project, biochemical, fluorescence polarization, FP-Rh probe ABPP (AID 2177).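 Also: 0% = LYPLA2 with DMSO and 100% = wells lacking LYPLA2 enzyme.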 The settings on record: recombinant LYPLA2, FP-Rh probe fluorescence polarization; at 5.9 µM; stronger effect = higher value. In general terms: Counterscreens check selectivity or assay interference.
Acyl-protein thioesterase 2 (Homo sapiens), sequence (O95372 whole entry, looked up): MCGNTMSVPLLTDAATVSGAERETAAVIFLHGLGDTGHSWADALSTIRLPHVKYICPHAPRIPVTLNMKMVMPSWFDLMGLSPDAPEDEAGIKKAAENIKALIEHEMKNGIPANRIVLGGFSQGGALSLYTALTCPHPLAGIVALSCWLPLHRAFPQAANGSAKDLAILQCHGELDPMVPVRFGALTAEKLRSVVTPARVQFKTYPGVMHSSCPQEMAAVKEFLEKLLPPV
Consider `O=C(Nc1ccc([N+](=O)[O-])cc1)OCCc1ccccn1`, for which the inhibition was 1.34%.

In the case of `O=C(Nc1ccc(N2CCN(C(=O)c3ccccc3)CC2)c(Cl)c1)c1cccnc1`, the inhibition was 27.9% (active).

Consider `CCOc1ccccc1N1CCN(C(=O)COc2ccc3c(C)cc(=O)oc3c2)CC1`, for which the inhibition is -4.36%.

For the compound `Cc1cccc(OCC(O)CN2CCN(CCN3C(=O)c4cccc5cccc(c45)C3=O)CC2)c1C` (centres undefined), the inhibition is 31.6% (active).

Take `Cc1nn2c(=O)cc(COC(=O)c3ccc(NC(=O)C(C)(C)C)cc3)nc2s1`: the inhibition was 31.4% (active).

`Cc1ncc([N+](=O)[O-])n1CCOC(=O)c1ccc(Br)cc1`: the inhibition is 4.52%.

Consider `COC(=O)/C(=C1\Oc2ccc(C(C)(C)C)cc2S1)C(F)(F)F`, for which the inhibition is -3.77%.

Consider `COc1ccc(C(CC(=O)Nc2ccc(C)cc2)NC(=O)C(F)(F)F)cc1` (centres undefined), for which the inhibition is -1.1%.

For the compound `CCC(CC)COC(=O)C1=C(C)NC(=O)NC1c1ccc([N+](=O)[O-])cc1` (centres undefined), the inhibition was 28.8% (active).

As to `COc1ccccc1NC(=O)CSc1nnc(CNC(=O)c2ccccc2F)o1`, the inhibition was -2.81%.

With `O=C(Cc1ccc(-n2c(=O)[nH]c3ccccc3c2=O)cc1)N1CCN(c2cccc(Cl)c2)CC1`, the inhibition is 50.8% (active).

Turning to `O=C(CCN1CCCO1)N1CCCC(N2CCN(c3cccc(C(F)(F)F)c3)CC2)C1` (centres undefined), the inhibition was 4.25%.

In the case of `Cc1csc2nc(COC(=O)c3cccc(N(C)C)c3)cc(=O)n12`, the inhibition is 6.85%.

Regarding `CCOC(=O)CSc1nnc(-c2ccc([N+](=O)[O-])cc2)o1`, the inhibition was -0.42%.

Turning to `N#Cc1ccc(OCc2nnc(-c3ccc([N+](=O)[O-])cc3)o2)cc1`, the inhibition was 32.3% (active).

In the case of `O=C(CSCc1ccc([N+](=O)[O-])cc1)Nc1cccc(C(=O)Nc2ccccc2C(=O)O)c1`, the inhibition was -6.72%.

With `Cc1ccccc1C(=O)N1CCN(c2ccc(NC(=O)c3cccs3)cc2)CC1`, the inhibition was 2.59%.

Turning to `CCOc1ccc(NC(=O)CN(C)C(=O)CCSc2ccc(F)cc2)cc1OCC`, the inhibition is 6.29%.

In the case of `CC(=O)c1ccc(N2CCN(S(=O)(=O)c3ccc4c(c3)CC(=O)N4C)CC2)cc1`, the inhibition was 4.78%.

Take `Cc1nc([N+](=O)[O-])cn1CC(=O)Nc1ccc2c(c1)OCO2`: the inhibition was 27.6% (active).

For `N#Cc1cc([N+](=O)[O-])ccc1Oc1cccc(/C=N/NC(=O)c2ccc(Cl)cc2)c1`, the inhibition was 36.9% (active).

For the compound `O=C(CCCN1C(=O)CSc2ncccc21)N1CCN(c2cccc(C(F)(F)F)c2)CC1`, the inhibition was 63.4% (active).

For the compound `CC(=O)NC12CC3CC(C1)CC(C(=O)N1CCN(C(=O)c4ccco4)CC1)(C3)C2`, the inhibition was 6.61%.

Turning to `CC(C(=O)Nc1ccc(O)c(C(=O)O)c1)N1C(=O)/C(=C/c2cccs2)SC1=S` (centres undefined), the inhibition was 2.96%.

As for `Cc1cc(SCC(=O)NCCN2C(=O)CSC2=O)nc2ccccc12`, the inhibition was -4.03%.

For `O=C1Cc2ccccc2Sc2ccc(Cl)cc21`, the inhibition is -9.53%.

Consider `O=C(NCCSCc1ccccc1)c1ccc(Cl)c(S(=O)(=O)N2CCOCC2)c1`, for which the inhibition is 1.96%.

On to `Cc1cccc(C)c1OCC(O)CN1CCCCC1` (centres undefined), for which the inhibition was -4.51%.

`CCN(CC(=O)Nc1ccccc1OC)C(=O)CC1CC2CCC1C2` (centres undefined): the inhibition was 4.24%.

For the compound `CC/C(Cc1ccccc1)=N/NC(=O)CCn1nnc2ccccc21`, the inhibition was 9.11%.

For `CCCc1c(C(=O)Nc2ccc(F)cc2)cnn1-c1ccccc1`, the inhibition is -3.93%.

In the case of `COc1ccc(C2(CNC(=O)C(c3ccccc3)c3ccccc3)CCOCC2)cc1OC`, the inhibition was 0.76%.

For the compound `O=C(c1ccc(OC2CCN(Cc3ccccn3)CC2)cc1)N1CCCCCC1`, the inhibition was 3.95%.

Turning to `CC(=O)Nc1ccc(N2C(=O)CCC2=O)cc1C`, the inhibition was 2%.

For `O=C(COC(=O)c1ccccc1)Nc1ccccc1Sc1ccccc1`, the inhibition was -10.2%.

Regarding `O=C1/C(=C\c2ccccc2Cl)SC(=S)N1CCC(=O)N1CCCc2ccccc21`, the inhibition is -1.32%.

For the compound `COCCOC(=O)c1sc(=S)n(CCOC)c1N`, the inhibition was 34.7% (active).

As to `COC(=O)c1ccc(CN2CCCC(C(=O)Nc3cccc(-n4cnnn4)c3)C2)cc1` (centres undefined), the inhibition was 2.89%.

Consider `COc1c(C)c2c(c(O)c1C/C=C(\C)CCC(=O)O)C(=O)OC2`, for which the inhibition is 1.01%.

In the case of `O=[N+]([O-])c1ccc(F)cc1Oc1nc(-c2cccnc2)nc2ccccc12`, the inhibition was -3.66%.

For `COc1ccc(CC(=O)Nc2nc(-c3ccc(F)c(F)c3)cs2)cc1OC`, the inhibition was -13.7%.

Take `Cc1cc(C)n(CC(=O)Nc2ccc([N+](=O)[O-])cc2)n1`: the inhibition was -3.9%.

For the compound `CC(=O)Nc1ccc(NC(=O)CN2C(=O)COc3ccc(S(=O)(=O)N4CCCCC4)cc32)cc1`, the inhibition is -8.84%.

`CCOc1ccc(C(=O)NC(=S)Nc2ccc(NC(=O)C(C)C)cc2)cc1[N+](=O)[O-]`: the inhibition is 19.4%.

For `COc1ccc(NC(=O)COC(=O)c2ccc(NS(=O)(=O)/C=C/c3ccccc3)cc2)cc1`, the inhibition is -12%.

Consider `COc1ccc(-c2nc(CS(=O)CC(=O)NCc3ccccn3)c(C)o2)cc1` (centres undefined), for which the inhibition was 27.8% (active).

As to `COc1ccccc1OCC(=O)O/N=C(\N)c1ccccn1`, the inhibition was -1.78%.

`c1ccc(CSc2ncnc3c2sc2nc(N4CCOCC4)c4c(c23)CCCC4)cc1`: the inhibition was 1.88%.

Turning to `COc1ccc(-c2nc(CS(=O)CC(=O)NCc3ccccc3)c(C)o2)cc1OC` (centres undefined), the inhibition was 0.93%.

`CCN(CC)CCCNC(=O)Cn1cnc2sc(C)c(S(=O)(=O)N3CCN(c4ncccn4)CC3)c2c1=O`: the inhibition was 4.51%.

Regarding `OC(COc1ccc2c(c1)CCC2)CN1CCN(c2cccc(Cl)c2)CC1` (centres undefined), the inhibition was 20.1%.

On to `Cc1ccc(/C=N/NC(=O)C(NC(=O)c2ccccc2)c2n[nH]c(=O)c3ccccc23)cc1` (centres undefined), for which the inhibition was 40.8% (active).

As for `COc1ccccc1C(=O)NC(CCSC)C(=O)NNC(=O)c1ccccc1C` (centres undefined), the inhibition is -3.19%.

In the case of `COc1ccccc1CNC(=O)C1CCN(S(=O)(=O)c2ccc3c(c2)CC(C)N3C(=O)C2CC2)CC1` (centres undefined), the inhibition was 14.5%.

For the compound `CCCCCc1c(C)nc(N2CCN(Cc3ccc4c(c3)OCO4)CC2)[nH]c1=O`, the inhibition was -5.68%.

As to `O=C(O)c1ccc(/C=N/NC(=S)NCc2ccccc2)cc1`, the inhibition is -7.47%.

For the compound `Cc1ccc(C(c2sc3nc(C)nn3c2O)N2CCN(c3ccc(F)cc3)CC2)cc1` (centres undefined), the inhibition is 36.7% (active).

Regarding `O=C(Nc1ccncc1)c1ccccc1[N+](=O)[O-]`, the inhibition was 2.96%.

For `CC(C)OCCCNC(=O)CN1C(=O)/C(=C/c2ccccc2F)Oc2ccccc21`, the inhibition was -0.43%.
